These results are taken from PubChem BioAssay (NCI).

Compounds without any hit were thinned out: in the full panel of roughly 83,000, 20% have a hit.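 Treatment: one concentration, 48 hours, 96-well format. Scoring: percent growth, with anything below 10 considered active.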 Values without a mark were called inactive. Calls of active or inactive are those of the source.

Common to all, as to assay: NCI-60 one-dose screen, 48 h (100 = growth as untreated, 0 = no growth, -100 = all killed)
Common to all, as to conditions: 10 µM

Assay [1] concerns NCI-H23 lung.
Assay [2] has as its system NCI-H226 lung.
For assay [3], the system named is NCI-H322M lung.
The test system of assay [4] is HOP-62 NSCLC.
Assay [5] deals with NCI-H460 lung.
For assay [6], the system named is HOP-92 NSCLC.
For assay [7], the system named is NCI-H522 lung.
Assay [8] has as its system A549/ATCC NSCLC.
Assay [9] concerns 786-0 renal.
For assay [10], the system named is COLO 205 colon.

Take `COc1ccc(OC)c(/C=N/NC(=O)c2ccc3nc(-c4ccc(Cl)cc4)[nH]c3c2)c1`: the growth in assay [1] is 66.1%; in [2] it was 64.3%; in assay [3], 71.1%; in assay [4], 81.6%; in assay [5] it was 82.5%; in assay [6] it was 63.4%. For the same molecule, the growth in assay [7] was 59.1%; in [8] it was 91.2%; in assay [9], 73.4%; in [10], 81.7%.

For `CC(C)(C)Nc1nc2cc(Cl)c(Cl)cc2nc1S(C)(=O)=O`, the growth in assay [1] is -63.6% (active); in assay [2] it was -83% (active); in [3], 98%; in assay [4], 88.1%; in assay [5], 73.1%; in assay [6], -5.25% (active). Also, the growth was -80.6% (active) in [7], 94.1% in assay [8], 44% in assay [9] and 31.2% in assay [10].

As to `COc1ccccc1[C@H]1C(C(=O)c2ccc(O)cc2)C2(N[C@@H]1c1ccccc1)C(=O)Nc1ccc(Br)cc12` (stereo not given in full), the growth in assay [1] is 33.8%; in assay [2], 48.1%; in [3], 55.3%; in [4], 51.3%; in assay [5] it was 20.2%; in [6] it was 51.8%. The growth in assay [7] was -7.87% (active); in assay [8] it was 32.6%; in [9], 26.9%; in [10], -5.4% (active).

`CN1C(=O)N(C)C2SC(N/N=C/c3ccccc3F)=NC21` (stereo not given): the growth was 76.5% in [1]; 92.4% in assay [2]; 97.2% in [3]; 68.3% in assay [4]; 58.2% in assay [5]; 124% in [6]. Besides, the growth in assay [7] was 46.1%; in assay [8], 63.1%; in assay [9], 68.7%; in assay [10], 100%.

Consider `CC1=C2C(=C[C@@](C)(COCOCCCl)[C@@H]2O)C(=O)[C@](C)(O)C12CC2`, for which the growth in [1] is -81.7% (active); in assay [2], -39.2% (active); in assay [3], -18.2% (active); in assay [4] it was -51.1% (active); in [5] it was -11% (active); in [6], -14.6% (active). Moreover, the growth in assay [7] is -74.4% (active); in [8] it was -1.86% (active); in [9] it was -36.2% (active); in [10], -73.7% (active).

For `Cc1nn(-c2ccccc2)c2ncn(CC(=O)N/N=C/c3c[nH]c4ccccc34)c(=O)c12`, the growth in assay [1] was 95.4%; in [2], 93.1%; in assay [3], 93.5%; in [4], 95.6%; in assay [5], 92.9%; in assay [6], 80.5%. The growth in assay [7] was 89%; in assay [8], 85.4%; in assay [9], 88%; in assay [10] it was 109%.

With `C#CCNC(=O)CCC(=O)OC[C@]12CC[C@@H](C(=C)C)[C@@H]1C1CC[C@@H]3[C@@]4(C)CCCNC(C)(C)[C@@H]4CC[C@@]3(C)[C@]1(C)CC2` (stereo not given in full), the growth in [1] is -91.8% (active); in assay [2], -80.8% (active); in assay [3], 39.2%; in assay [4], -23.9% (active); in assay [5] it was -74% (active); in assay [6], -14.4% (active). Also, the growth in assay [7] is -82.7% (active); in [8], -76.5% (active); in assay [9], -58.3% (active); in assay [10], -83% (active).

Turning to `CCN1CCN(Cc2ccc(NC(=O)c3cccc(-n4cc(-c5ccc(NC(C)=O)nc5)nn4)c3)cc2C(F)(F)F)CC1`, the growth was 93% in assay [1]; 99.9% in assay [2]; 125% in assay [3]; 121% in assay [4]; 100% in assay [5]; 72.6% in assay [6]. Also, the growth in assay [7] is 74.7%; in [8], 96.4%; in [9], 58.5%; in [10], 57.3%.

Take `COc1cccc(-c2nn(-c3ccccc3)cc2-c2ccnc(NCCCNC(=O)Nc3ccc(F)cc3)c2)c1`: the growth was 17% in assay [1]; 16.4% in assay [2]; 43.7% in assay [3]; 7.43% (active) in assay [4]; 15.2% in [5]; -25% (active) in assay [6]. The growth was -3.16% (active) in [7], 15.1% in [8], -11.3% (active) in assay [9] and -0.929% (active) in assay [10].

Consider `CS(=O)(=O)Nc1ccc(-c2ccc3c(c2)ncn3-c2ccc(NC(=O)Nc3ccc(Cl)c(C(F)(F)F)c3)cc2)cc1`, for which the growth in assay [1] was -70.3% (active); in assay [2] it was -51% (active); in [3], -42.9% (active); in [4], -87.1% (active); in [5], 0.554% (active); in assay [6], -43.5% (active). The growth in assay [7] is -87.6% (active); in [8], -75.1% (active); in assay [9], -77.9% (active); in assay [10] it was -90.4% (active).

Take `O=S(=O)(Nc1ncccn1)c1ccc(-n2c(-c3ccccc3)nc(-c3ccccc3)c2-c2ccccc2)cc1`: the growth in assay [1] is 95.4%; in assay [2] it was 87.8%; in assay [3] it was 96.4%; in assay [4] it was 100%; in assay [5], 88.1%; in assay [6], 109%. Also, the growth is 94.4% in [7], 89.7% in [8], 88% in assay [9] and 130% in [10].

Consider `CN1CCN(c2ccc(Nc3nc(NCCCNC(=O)C4CCCCC4)c4sccc4n3)cc2)CC1`, for which the growth in [1] is 60.3%; in [2] it was 81.6%; in [3], 70%; in [4], 72.4%; in assay [5] it was 52.9%; in [6], 25.4%. Also, the growth in assay [7] is 79.4%; in [8], 59.5%; in assay [9], 3.18% (active); in assay [10], 68.8%.

Turning to `O=c1cc(-c2ccccc2)oc2cc(OCCCNCc3ccccc3)cc(O)c12`, the growth in [1] is -91% (active); in assay [2], 46.4%; in assay [3] it was 31%; in [4], 21.3%; in assay [5], -53.4% (active); in assay [6], -9.75% (active). The growth is -62.6% (active) in assay [7], 26.2% in assay [8], -48% (active) in assay [9] and -88% (active) in assay [10].
